The text below walks through data of PubChem BioAssay (NCATS).

Assay [1] is described as follows: Primary qHTS for small molecule stabilizers of the endoplasmic reticulum resident proteome: Secreted ER Calcium Modulated Protein (SERCaMP) assay (AID 1508630). Note: % is set by controls: 0 for no effect and ±100 for the full control effect. Conditions: SH-SY5Y GLuc-SERCaMP (Gaussia luciferase released on ER calcium loss) secretion, thapsigargin, luminescence; series mostly up to 38.4 µM. The procedure, abridged: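 The SH-SY5Y reporter protocol was run at 3 concentrations up to 38.3 uM (primary) or 11 concentrations (follow-up): 16 h compound, 100 nM thapsigargin for 4 h, then extracellular luciferase luminescence.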

Assay [2] in a line: A High-Content qHTS Against Drug Library for the Identification of Small Molecules that Inhibit DYT1 Early Onset Primary Dystonia-Associated Cell Pathology (AID 1645839; calls by dose curve). Conditions: HEK293 Flp-In EGFP-delE TorsinA, punctate imaging, 48 h; series mostly up to 46.1 µM. A digest of the protocol: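 Cells were seeded and left for 24 h, then dosed with compound alongside tetracycline induction of mutant EGFP-TorsinA. They were incubated for 48 h, fixed in 4% paraformaldehyde, permeabilized and imaged for mislocalization (%pathology) and cell count.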

In assay [3] the target is Cytochrome P450 2D6 (Homo sapiens) (UniProt P10635). The assay is described as follows: Cytochrome P450 family 2 subfamily D member 6 (CYP2D6) small molecule antagonists: luciferase biochemical (cell-free) qHTS assay (AID 1645840; active = well fitted curve in the direction sought with a large enough effect in the repeat runs; an effect the other way counts as inactive or inconclusive; note: nearly all actives have a fitted effect of over 55% in size; note: potency is the fitted concentration of half-maximal effect; for activity change, negative = inhibition: % is set by controls: 0 for no effect and ±100 for the full control effect). The conditions noted are these: P450-Glo CYP2D6 enzyme, luciferin luminescence, 1 h; series mostly up to 57.4 µM. A digest of the protocol:
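P450-Glo CYP2D6 system: proluciferin substrate converted by enzyme to luciferin, read by luminescence proportional to activity. Enzyme-substrate mix with compound 10 min at room temperature, then NADPH regeneration 1 h before detection reagent.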

Assay [4] deals with Cytochrome P450 2C9 (Homo sapiens) (UniProt P11712). The assay is described as follows: Cytochrome P450 family 2 subfamily C member 9 (CYP2C9) small molecule antagonists: luciferase biochemical (cell-free) qHTS assay (AID 1645842; active = well fitted curve in the direction sought with a large enough effect in the repeat runs; an effect the other way counts as inactive or inconclusive; note: nearly all actives have a fitted effect of over 55% in size; note: potency is the fitted concentration of half-maximal effect; for activity change, negative = inhibition: % is set by controls: 0 for no effect and ±100 for the full control effect). The conditions noted are these: P450-Glo CYP2C9 enzyme assay, luciferin luminescence; series mostly up to 57.4 µM. The procedure, abridged:
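P450-Glo CYP2C9 system: proluciferin substrate with enzyme in mix containing 0.4% BSA, 10 min at room temperature, then NADPH regeneration solution added and incubated 1 h at 37C. Detection reagent stopped reaction; luminescence read after 20 min as RLU.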

Assay [5] is described as follows: Primary qHTS for inhibitors of nuclear receptor binding SET domain protein 2 (NSD2) in an isogenic RCH-ACV NSD2 p.E1099K mutant (9B) (AID 1645876). Note: nearly all actives have a fitted effect of over 70% in size. The conditions noted are these: RCH-ACV NSD2 E1099K (9B) viability, CellTiter-Glo, 72 h; series mostly up to 44.9 µM.
Assay [6] in a line: Primary qHTS for inhibitors of nuclear receptor binding SET domain protein 2 (NSD2) in an RCH-ACV wild type WT cells (2C) (AID 1645877). For activity change, negative = cell killing: % is set by controls: 0 for no effect and ±100 for the full control effect. Note: nearly all actives have a fitted effect of over 70% in size. Conditions: RCH-ACV (leukaemia line) NSD2 WT (2C) viability, CellTiter-Glo, 72 h; series mostly up to 44.9 µM.
Assay [7] addresses Rap guanine nucleotide exchange factor 3 (Homo sapiens) (UniProt O95398). Nature of the assay: Confirmatory qHTS for antagonist of cAMP-regulated guanine nucleotide exchange factor 3 (EPAC1) (AID 1645880).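 Note: plate controls were DMSO only for no effect and full effect of the ATA control for full effect; nearly all actives have a fitted effect of over 55% in size.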 The conditions noted are these: EPAC1 Rap1B-BODIPY-GDP exchange, fluorescence; series mostly up to 115 µM. The procedure, abridged:
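Released BODIPY-GDP fluoresces less than Rap1-bound BODIPY-GDP; the signal is followed at 480/540 nm at 5-min intervals over 30 min, after 5 min at room temperature. Reactions contain 100 nM EPAC1, 250 nM RAP1B-BODIPY-GDP and 50 uM GDP; results are normalized to ATA and DMSO.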

For assay [8] the target is unchanged. The assay is described as follows: Confirmatory qHTS for agonist of cAMP-regulated guanine nucleotide exchange factor 3 (EPAC1) (AID 1645881).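 Note: EPAC1 catalysed release of BODIPY-GDP from Rap1B seen as fluorescence loss; nearly all actives have a fitted effect of over 75% in size.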 Conditions: EPAC1 Rap1B BODIPY-GDP exchange fluorescence, 100% = cAMP control response; series mostly up to 154 µM.
The target in assay [9] is Rap guanine nucleotide exchange factor 4 (Homo sapiens) (UniProt Q8WZA2). The assay is described as follows: Confirmatory qHTS for agonist of cAMP-regulated guanine nucleotide exchange factor 4 (EPAC2) (AID 1645884).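 Note: nucleotide exchange releases bodipy-GDP from Rap1 and this lowers its fluorescence; % is set by controls: 0 for no effect and ±100 for the full control effect; nearly all actives have a fitted effect of over 65% in size.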 The conditions noted are these: EPAC2 GEF activity, Rap1B-BODIPY-GDP fluorescence, percent relative to cAMP agonist control; series mostly up to 154 µM.
Chain of Rap guanine nucleotide exchange factor 4 (Homo sapiens) (Q8WZA2 whole entry, looked up): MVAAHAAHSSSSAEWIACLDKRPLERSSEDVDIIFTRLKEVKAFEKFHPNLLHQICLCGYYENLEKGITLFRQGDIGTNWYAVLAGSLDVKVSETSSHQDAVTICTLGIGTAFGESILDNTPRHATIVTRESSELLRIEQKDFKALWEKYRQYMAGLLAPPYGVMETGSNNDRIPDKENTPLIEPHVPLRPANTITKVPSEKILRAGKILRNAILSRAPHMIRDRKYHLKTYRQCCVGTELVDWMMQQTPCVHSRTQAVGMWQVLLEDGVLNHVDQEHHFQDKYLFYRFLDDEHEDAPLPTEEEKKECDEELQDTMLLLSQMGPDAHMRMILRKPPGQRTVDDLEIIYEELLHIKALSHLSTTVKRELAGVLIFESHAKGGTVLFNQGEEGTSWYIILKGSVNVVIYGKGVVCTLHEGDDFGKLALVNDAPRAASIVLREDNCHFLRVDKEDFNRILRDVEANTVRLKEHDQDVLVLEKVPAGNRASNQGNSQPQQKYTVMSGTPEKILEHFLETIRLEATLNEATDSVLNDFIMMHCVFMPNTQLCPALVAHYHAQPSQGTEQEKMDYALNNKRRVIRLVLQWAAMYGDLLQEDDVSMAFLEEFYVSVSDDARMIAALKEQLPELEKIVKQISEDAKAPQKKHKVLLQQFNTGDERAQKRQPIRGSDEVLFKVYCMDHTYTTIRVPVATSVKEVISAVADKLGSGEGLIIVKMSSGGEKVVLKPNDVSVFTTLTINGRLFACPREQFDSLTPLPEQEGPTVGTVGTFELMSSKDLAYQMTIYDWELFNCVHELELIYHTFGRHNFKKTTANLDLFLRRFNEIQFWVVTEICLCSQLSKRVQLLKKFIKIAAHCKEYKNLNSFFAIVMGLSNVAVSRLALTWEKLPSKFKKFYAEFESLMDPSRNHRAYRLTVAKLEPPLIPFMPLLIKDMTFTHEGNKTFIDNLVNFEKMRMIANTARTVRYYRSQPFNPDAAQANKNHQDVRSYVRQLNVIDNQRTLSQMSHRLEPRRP
Assay [10] shares this target. Nature of the assay: Confirmatory qHTS for antagonist of cAMP-regulated guanine nucleotide exchange factor 4 (EPAC2) (AID 1645885). Note: potency is the fitted concentration of half-maximal effect; nearly all actives have a fitted effect of over 25% in size. The conditions noted are these: EPAC2 Rap1B-BODIPY-GDP exchange fluorescence, biochemical; series mostly up to 202 µM.

Values joined by “and” are separate entries in the source; they are usually repeats but may differ in a detail not shown here. Equal entries are not always repeated. Inconclusive results are not listed. Unmarked numbers belong to inactive results. Active and inactive are the calls of the source. Unless noted, calls come from the whole dose curve; as a rule, active = well fitted curve in the direction sought with a large enough effect; inconclusive = small, poorly fitted or top-dose-only effect, or another doubt; inactive = no such curve, though single readings can be large; an effect the other way counts as inactive or inconclusive.

Chain of Cytochrome P450 2D6 (Homo sapiens) (P10635 whole entry, looked up): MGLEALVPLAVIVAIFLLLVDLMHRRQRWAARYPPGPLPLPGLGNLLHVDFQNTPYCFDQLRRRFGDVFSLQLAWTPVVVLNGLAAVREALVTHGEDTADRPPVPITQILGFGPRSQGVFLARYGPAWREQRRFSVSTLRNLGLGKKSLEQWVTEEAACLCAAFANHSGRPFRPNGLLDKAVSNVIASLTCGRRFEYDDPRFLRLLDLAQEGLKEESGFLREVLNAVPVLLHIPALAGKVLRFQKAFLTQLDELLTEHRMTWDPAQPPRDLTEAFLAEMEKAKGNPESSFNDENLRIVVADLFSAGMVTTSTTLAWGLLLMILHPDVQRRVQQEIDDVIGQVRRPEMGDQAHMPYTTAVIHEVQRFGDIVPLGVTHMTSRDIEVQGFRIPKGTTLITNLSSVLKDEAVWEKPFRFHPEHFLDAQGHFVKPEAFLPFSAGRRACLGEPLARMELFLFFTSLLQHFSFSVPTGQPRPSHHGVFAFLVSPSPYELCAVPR
Chain of Rap guanine nucleotide exchange factor 3 (Homo sapiens) (O95398 whole entry, looked up): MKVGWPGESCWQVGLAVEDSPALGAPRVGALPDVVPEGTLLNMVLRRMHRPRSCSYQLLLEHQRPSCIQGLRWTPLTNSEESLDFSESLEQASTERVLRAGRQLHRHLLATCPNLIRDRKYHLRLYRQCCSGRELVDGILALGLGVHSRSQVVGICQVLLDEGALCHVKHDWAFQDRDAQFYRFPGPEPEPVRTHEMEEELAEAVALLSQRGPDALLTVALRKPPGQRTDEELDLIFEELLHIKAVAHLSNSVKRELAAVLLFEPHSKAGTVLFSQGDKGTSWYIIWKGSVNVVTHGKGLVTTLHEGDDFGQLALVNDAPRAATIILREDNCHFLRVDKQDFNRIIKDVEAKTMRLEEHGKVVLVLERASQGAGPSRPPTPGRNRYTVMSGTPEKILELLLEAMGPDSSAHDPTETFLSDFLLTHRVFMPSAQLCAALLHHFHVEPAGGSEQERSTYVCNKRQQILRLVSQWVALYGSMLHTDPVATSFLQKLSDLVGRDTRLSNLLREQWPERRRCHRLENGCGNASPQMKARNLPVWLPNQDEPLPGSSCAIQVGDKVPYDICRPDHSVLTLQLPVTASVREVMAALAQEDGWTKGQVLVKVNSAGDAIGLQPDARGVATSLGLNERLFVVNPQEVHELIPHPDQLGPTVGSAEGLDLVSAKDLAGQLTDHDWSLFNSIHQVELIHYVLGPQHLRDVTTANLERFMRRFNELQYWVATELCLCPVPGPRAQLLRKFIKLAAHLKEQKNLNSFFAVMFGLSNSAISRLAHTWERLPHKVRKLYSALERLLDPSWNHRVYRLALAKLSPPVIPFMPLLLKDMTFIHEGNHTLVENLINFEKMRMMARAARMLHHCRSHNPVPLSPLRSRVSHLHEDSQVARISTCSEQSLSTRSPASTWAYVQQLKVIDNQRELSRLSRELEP
Chain of Cytochrome P450 2C9 (Homo sapiens) (P11712 whole entry, looked up): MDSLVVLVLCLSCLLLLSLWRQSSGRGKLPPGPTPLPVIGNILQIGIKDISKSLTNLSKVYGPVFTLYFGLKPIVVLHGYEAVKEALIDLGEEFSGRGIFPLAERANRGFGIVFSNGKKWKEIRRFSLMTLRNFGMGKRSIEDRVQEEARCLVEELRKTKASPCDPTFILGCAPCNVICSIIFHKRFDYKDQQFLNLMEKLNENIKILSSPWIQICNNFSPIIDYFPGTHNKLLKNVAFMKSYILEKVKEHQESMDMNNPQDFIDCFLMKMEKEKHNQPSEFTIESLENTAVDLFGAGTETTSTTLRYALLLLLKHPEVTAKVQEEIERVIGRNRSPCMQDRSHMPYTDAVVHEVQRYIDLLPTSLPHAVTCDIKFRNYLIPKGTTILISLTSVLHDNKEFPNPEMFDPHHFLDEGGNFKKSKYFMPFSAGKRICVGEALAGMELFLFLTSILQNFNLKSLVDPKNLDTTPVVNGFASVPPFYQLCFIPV

In the case of `CN1C(=O)CC(c2ccccc2)C1=O` (stereo not drawn), the result in assay [1] was inactive. Further, the Potency result in [2], in assay [3], in assay [4], in assay [5] and in assay [6] was “inactive” in each case.
With `NNC(=O)CP(=O)(c1ccccc1)c1ccccc1`, the result in assay [1] was inactive. The Potency result in assay [2] and in [3] was “inactive” in each case. Further, the Potency in assay [4] was 15.5 µM (active).
As to `CC(C)CCCC(C)CCCC(C)CCCCC(C)CCCC(C)CCCC(C)C` (stereo not drawn), in assay [1], the result was inactive. Also, the Potency result in assay [2], in assay [3], in [4], in assay [5] and in assay [6] was “inactive” each time.
As for `CN1C[C@@H]2C[C@H]1CN2c1cc2c(cc1F)c(=O)c(C(=O)O)cn2C1CC1`, in [1], the result was inactive. Moreover, the Potency result in [2], in [3], in [4], in assay [5] and in assay [6] was “inactive” throughout.
With `CNCc1ccccc1`, the result in assay [1] was inactive. In addition, the Potency entry in assay [2], in assay [4], in assay [5] and in assay [6] was “inactive” in each case. Moreover, the Potency in assay [3] was 11 µM (active).
As to `Nc1ccncc1N`, the result in assay [1] was inactive. Also, the Potency result in [2], in [3], in assay [4], in [5] and in assay [6] was “inactive” in each case.
Take `CC1CCN(CCCC(=O)c2ccc(F)cc2)CC1`: the result in [1] was inactive. Further, the Potency result in [2], in [4], in assay [5] and in assay [6] was “inactive” in each case. In addition, the Potency in assay [3] was 0.195 µM (active).
`Cc1cc(C)nc(NS(=O)(=O)c2ccc(N)cc2)n1`: the result in assay [1] was inactive. The Potency result in assay [2], in assay [3], in assay [4], in [5] and in assay [6] was “inactive” throughout.
As for `Cc1cc(NC(=O)C2=C(O)c3ccccc3S(=O)(=O)N2C)no1`, the result in assay [1] was inactive. Besides, the Potency result in [2], in [3], in assay [4], in assay [5] and in assay [6] was “inactive” each time.
Consider `CCCCCC(N)=O`, for which, in assay [1], the result was inactive. Further, the Potency entry in assay [2], in [3], in assay [4], in [5] and in [6] was “inactive” throughout.
For `CCCCCCCCCCOc1cc2c(=O)c(C(=O)OCC)c[nH]c2cc1OCC`, the values for the activity change, negative = inhibition in [1], in assay [3] and in [4] were 2.46% [at 3.88 µM], 3.17% [at 4.83 µM] and 5.88% [at 4.83 µM], respectively. In [2], the % pathology change, negative = correction is 23.7% [at 4.63 µM]. In addition, in assay [5], the outcome is “inactive [at 4.96 µM]”. In addition, the activity change, negative = cell killing in [6] was 4.45% [at 4.96 µM].
As to `CCOc1ccc(C(=O)OCCN(CC)CC)cc1`, in assay [1], the result was inactive. The Potency result in assay [2], in assay [4], in assay [5] and in [6] was “inactive” each time. Also, the Potency in assay [3] is 2.72 µM (active).
`C=CCN1C[C@H](C(=O)N(CCCN(C)C)C(=O)NCC)C[C@@H]2c3cccc4[nH]cc(c34)C[C@H]21`: the result in assay [1] was inactive. For the same compound, the Potency entry in assay [2], in assay [4], in assay [5] and in assay [6] was “inactive” each time. Further, in [3], the Potency is 1.55 µM (active).
Regarding `OCCN1C[C@H](O)[C@@H](O)[C@H](O)[C@H]1CO`, the result in assay [1] was inactive. Moreover, the Potency result in assay [2], in [3], in assay [4], in assay [5] and in assay [6] was “inactive” in each case.
For the compound `FC(F)(F)C(Cl)Br` (stereo not drawn), in [1], the outcome was inactive. In addition, the Potency result in [2], in [3], in assay [4], in assay [5] and in [6] was “inactive” in each case.
On to `O[C@@H]1CO[C@H]2[C@@H]1OC[C@@H]2O`, for which the result in assay [1] was inactive. Besides, the Potency result in assay [2], in [3], in assay [4], in [5] and in [6] was “inactive” each time.
Consider `CC(C(=O)O)c1ccc2c(c1)Cc1cccnc1O2` (stereo not drawn), for which, in assay [1], the outcome was inactive. The Potency result in assay [2], in assay [3], in assay [4], in assay [5] and in assay [6] was “inactive” throughout.
`CC[N+](CC)(CC(=O)Nc1c(C)cccc1C)Cc1ccccc1`: the result in assay [1] was inactive. In addition, the Potency result in assay [2], in assay [3], in assay [4], in assay [5] and in assay [6] was “inactive” each time.
For the compound `COc1ccccc1OC(=O)Oc1ccccc1OC`, the result in [1] was inactive. The Potency entry in assay [2], in assay [3], in assay [4], in assay [5] and in assay [6] was “inactive” in each case.
Regarding `C=CCSCC1Nc2cc(Cl)c(S(N)(=O)=O)cc2S(=O)(=O)N1` (stereo not drawn), the result in assay [1] was inactive. For the same compound, the Potency result in assay [2], in [3], in [5] and in [6] was “inactive” each time. Further, the Potency in assay [4] was 8.49 µM (active).
With `CC(=O)Nc1cccc(O)c1`, the outcome in assay [1] was inactive. Also, the Potency result in assay [2], in [3], in assay [4], in assay [5] and in [6] was “inactive” throughout.
Regarding `CC(=O)OCC(COC(C)=O)OC(C)=O`, in assay [1], the result was inactive. The Potency result in assay [2], in assay [3], in assay [4], in assay [5] and in assay [6] was “inactive” each time.
Regarding `O=C(c1ccccc1)C(O)c1ccccc1` (stereo not drawn), the outcome in assay [1] was inactive. Moreover, the Potency result in assay [2], in assay [3], in [4], in [5] and in assay [6] was “inactive” throughout.
Turning to `Cc1c(C)c2c(c(C)c1OC(=O)c1cccnc1)CC[C@@](C)(CCC[C@H](C)CCC[C@H](C)CCCC(C)C)O2`, the result in [1] was inactive. In addition, the Potency entry in [2], in assay [3], in assay [4], in assay [5] and in assay [6] was “inactive” in each case.
As for `CC(CSC(=O)c1ccccc1)C(=O)N1C[C@@H](Sc2ccccc2)C[C@H]1C(=O)O` (stereo partly drawn), the outcome in [1] was inactive. For the same compound, the Potency result in [2], in assay [3], in assay [4], in [5] and in assay [6] was “inactive” each time.
Regarding `CCOC(=O)c1cccnc1`, the outcome in assay [1] was inactive. Besides, the Potency result in [2], in assay [3], in [4], in [5] and in [6] was “inactive” in each case.
For the compound `CC1(C)[C@@H](OC(=O)CCC(=O)O)CC[C@]2(C)[C@H]3C(=O)C=C4[C@@H]5C[C@@](C)(C(=O)O)CC[C@]5(C)CC[C@@]4(C)[C@]3(C)CC[C@@H]12`, the result in assay [1], in assay [7], in assay [8] and in assay [9] was inactive. Further, the Potency entry in [2], in [3], in assay [4], in assay [5] and in [6] was “inactive” throughout. The Potency in assay [10] is 4.21 µM (active) and 4.13 µM (active).
`C[N+](C)(C)CC(O)CC(=O)[O-]` (stereo not drawn): in assay [1], the result was inactive. The Potency entry in assay [2], in assay [3], in assay [4], in assay [5] and in assay [6] was “inactive” in each case.
As to `C[C@@H]1CCC[C@H](C)N1`, the result in assay [1] was inactive. Also, the Potency entry in assay [2], in assay [3], in assay [4], in assay [5] and in [6] was “inactive” each time.
Regarding `C[C@H]1COc2c(C3(N)CC3)c(F)cc3c(=O)c(C(=O)O)cn1c23`, the result in assay [1] was inactive. The Potency entry in assay [2], in assay [3], in assay [4], in assay [5] and in [6] was “inactive” in each case.
`CN/C(=C\[N+](=O)[O-])NCCSCc1csc(CN(C)C)n1`: the outcome in assay [1] was inactive. The Potency result in assay [2], in assay [3], in [4], in [5] and in [6] was “inactive” in each case.
